Screens: PubChem, several laboratories
HSF1 inhib = HSF1 inhibitors in luciferase reporter cells, primary screen, cell-based, NIH3T3, luminescence. AID 2098, 2009. NIH3T3-HGL HSE-luciferase, MG132-induced, luminescence 8 h; hits give low values. 300,000 tested, 0.77% active. activity change, negative = inhibition, % at 7.5 µM (by protocol);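 active = more than half of replicate wells show activity change below -50%, luminescence cut by over half; inconclusive = some wells, but at most half, below -50%; inactive = no replicate well below -50%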;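 also: luciferase reports HSF-1 transcriptional activity via heat shock element; 0% = median of DMSO wells and -100% = zero luminescence signal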
HSF1 activator = HSF-1 activators, primary screen, NIH3T3-HGL cells, MG132 stress, luminescence, single point. AID 504408, 2011. NIH3T3-HGL HSF-1 luciferase reporter, 8 h; 100% = twice DMSO control signal. 300,000 tested, 1.7% active. activation, % at 9 µM;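 active = mean replicate activation of at least 50% with a set share of replicates each reaching 50%; inconclusive = only one of those two conditions met; inactive = mean below 50% and too few replicates reaching it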;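 also: 0% = median of the neutral control wells and 100% = twice that signal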
Wnt act = Wnt/beta-catenin pathway activators, primary screen, cell-based, plate reader, single point; Wnt/beta-catenin reporter cell assay, activator; activation, % at 9.35 µM; 300,000 tested, 1.2% active; in the data active = activation above about 30%, passing the limit was not always enough; inconclusive = no clear call, values can overlap the other calls;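 also: 0% = neutral control wells and 100% = positive control wells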
SMARCA2 activ = SMARCA2 (BRM) function activators, primary screen, cell-based, luminescence, high throughput. MG213 cells, MMTV-luciferase reporter, dexamethasone, overnight. activation, % at 9.1 µM. 370,000 tested, 1% active. AID 652017, 2013; in the data active = activation above about 7.8%;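 also: 0% = vehicle wells and 100% = reference activator wells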
MITF act = activators of MITF-driven TRPM1 promoter reporter, primary screen, cell-based, SK-MEL-5, luciferase, single point | SK-MEL-5 TRPM1-promoter luciferase, 24 h; % of positive control, neutral wells = 0 | activation, % at 12.5 µM | 300,000 tested, 0.75% active | AID 588334, 2011;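 active = mean activation of at least 80% with every replicate also reaching 80%; inconclusive = mean reaches 80% but some replicate falls short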;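 also: 0% = neutral control wells and 100% = parthenolide positive control wells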
esBAF inh = Bmi1 luciferase reporter increase in mESCs, primary screen, esBAF inhibitor project, mouse ES cells, Bmi1 luciferase knock-in, single point; 24 h; 100% = twice the neutral-well signal; reporter increase, % at 12.5 µM; 350,000 tested, 2% active; in the data active = activation above about 40%; inconclusive = no clear call, values can overlap the other calls;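 also: 0% = median of the plate's neutral control wells and 100% = double that signal; a rise in the Bmi1 reporter signal indicates esBAF inhibition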
An asterisk follows results filed as active; ? = inconclusive; · = no result given. Most compounds without a hit are left out; they make up all but 4.3% or so of the library.

SMILES	HSF1 inhib	HSF1 activator	Wnt act	SMARCA2 activ	MITF act	esBAF inh
Cc1ccc(C(=O)Nc2ccc(N3CCCCC3)cc2)cc1	·	·	?	5	106*	40
CO[C@H]1CN(C)C(=O)c2cc(NC(C)=O)ccc2OC[C@H](C)N(Cc2nccs2)C[C@H]1C	·	·	·	·	·	1
CO[C@@H]1CN(C)C(=O)c2cc(NC(=O)c3cccc(F)c3)ccc2OC[C@@H](C)NC[C@H]1C	·	·	·	·	·	1
COc1ccccc1C(=O)N1C[C@@H]2[C@H](c3ccccc31)[C@H](CO)N2C(=O)C1CCCCC1	·	·	·	·	·	-1
COc1ccc(Cl)c(-c2cc(C(=O)NCc3ccc(C(F)(F)F)cc3)[nH]n2)c1	·	·	0	2	·	3
COc1ccc(C2=NN3C(C2)c2ccccc2OC32C(=O)N(C)c3ccccc32)cc1 (centres undefined)	57	92*	·	5	60	16
O=C(Oc1cccc([N+](=O)[O-])c1)c1cc(-c2ccccc2)nc2ccccc12	56	75*	-1	-3	-4	-4
CCn1c(-c2cc(-c3ccccc3)sc2N)n[nH]c1=S	29	64*	2	3	·	·
O=C(C[C@H]1CC[C@H]2[C@@H](COC[C@H](O)CN2C(=O)c2ccccc2F)O1)N1CCN(c2ccccc2)CC1	·	·	·	·	·	-6
Cn1c(SCc2c(F)cccc2Cl)nnc1-c1cccs1	24	36	·	6	·	65*
C[C@H](CO)N1C[C@H](C)[C@@H](CN(C)CC2CCCCC2)Oc2ccc(NC(=O)C3CCCCC3)cc2CC1=O	·	·	·	·	·	-5
CCCC(=O)O/N=C(\c1ccccc1)c1ccncc1	13	57*	0	-3	10	4
Fc1cccc(F)c1/C=N/N1CCOCC1	-2	-2	1	7.9*	13	·
Cc1ccc(NC(=O)N2CCCc3ccccc32)cc1	5	40	7	-1	22	·
c1ccc2c(c1)NC1(CCCC1)n1c-2nc2ccccc21	-9	6	15	6	?	75*
COc1ccc(-c2cc(C(=O)Nc3ccccc3O)c3ccccc3n2)cc1OC	43	71*	0	3	4	·
C[C@H](CO)N1C[C@H](C)[C@H](CN(C)S(=O)(=O)c2cccs2)OCCCC[C@H](C)Oc2ccc(NC(=O)Nc3ccc4c(c3)OCO4)cc2C1=O	·	·	·	·	·	-5
COc1cc(OC)cc(-c2nnc(Nc3nc4c(F)cccc4s3)o2)c1	-11	-20	·	-2	-11	-21
O=C(NCCCc1ccccc1)c1cccc(NC(=O)C2CCCC2)c1	·	·	-4	-2	7	3
O=C(/C=C/c1cccc2ccccc12)N1CCOCC1	9	19	37*	6	46	·
Cc1cc(Cl)cc(Br)c1OCCCN1C(=O)NC(C)(C)C1=O	32	75*	·	-2	-2	4
Cc1cc(C)n2nc(C(=O)N/N=C/c3cccc(Cl)c3)nc2n1	21	56*	-1	-4	·	6
COc1ccc(OC)c(NC(=O)C(=S)NC2CCCCC2)c1	7	-3	-2	-2	-5	·
CCCCCCn1c(CN2CCN(C(=O)c3ccco3)CC2)nc2c1c(=O)n(C)c(=O)n2C	6	3	-4	2	·	4
O=C(COC(=O)c1c2c(nc3ccccc13)/C(=C\c1cccs1)CCC2)Nc1ccccc1	12	16	-4	6	6	·
SMILES	HSF1 inhib	HSF1 activator	Wnt act	SMARCA2 activ	MITF act	esBAF inh
COc1ccc(NC(=O)c2c(Cl)nc3ccccn23)cc1	20	32	·	-3	6	4
O=C(Nc1ccc(Nc2ccccc2)cc1)c1ccccc1F	14	36	-1	5	·	52*
Cc1cccc(-c2noc(Cc3ccccc3)n2)c1	16	22	19	5	?	103*
O=C(CN1CCOCC1)N1CC[C@@H]2[C@H](CO)Nc3ccc(-c4ccccc4F)cc3[C@@H]21	·	·	·	·	·	42*
CCn1cnc2c(Nc3cc(F)cc(F)c3)nc(C#N)nc21	·	·	26	2	70	57*
Cc1ccc(C2NC(=O)c3ccccc3N2)s1 (centres undefined)	46	67*	·	5	33	·
N#CC12COC3(CCCCC3C1(C#N)C#N)OC2=N (centres undefined)	-4	2	-1	-2	-4	·
COC(=O)C[C@@H]1CC[C@H]2[C@@H](COc3ccc(NC(=O)c4ccc(OC)cc4)cc3C(=O)N2C)O1	·	·	·	·	·	7
COc1ccc2c(c1)oc1c(SCc3nc4ccccc4[nH]3)nc(C)nc12	·	·	13	5	49	68*
COc1ccc(C2CC(c3ccc4ccccc4c3OC(C)=O)=NN2C(C)=O)cc1 (centres undefined)	56	94*	58*	4	·	·
CC(=O)N[C@H]1CC[C@@H](CCNC(=O)C2CCC2)O[C@@H]1CO	·	·	·	·	·	0
COc1ccc(Oc2ccc(N/C=C/C(=O)C(C)(C)C)cc2)cc1	14	22	4	2	23	4
CC(=O)c1sc(NC(=O)c2ccc3c(c2)OCO3)nc1C	19	33	39*	4	114*	23
Cc1ccc(O)c(CN(C)Cc2cc(C)ccc2O)c1	·	·	25	4	72	51*
CC(C)NC(=O)Nc1ccc2c(c1)CC(=O)N([C@@H](C)CO)C[C@@H](C)[C@H](CN(C)Cc1ccc(-c3ccccc3)cc1)O2	·	·	·	·	·	-4
O=C(C[C@H]1C[C@H]2c3cc(NC(=O)c4cccnc4)ccc3O[C@H]2[C@H](CO)O1)NCCN1CCCCC1	·	·	·	·	·	-2
Cc1ccc2nc(Cl)c(/C=N/Nc3ccc(C(=O)O)cc3)cc2c1	17	17	43*	7	65	22
Brc1ccc(-c2noc(CCc3ccccc3)n2)cc1	19	35	2	1	20	18
Cc1ccc(N2C(=O)C3C4C=CC(CNC(=S)Nc5ccc(Cl)cc5)(O4)C3C2=O)cc1 (centres undefined)	29	55*	-2	2	17	·
COc1cccc(C=Nc2ccc(N3CCOCC3)cc2)c1O	-19	-20	0	-2	·	-9
COc1cc(-c2cn(S(=O)(=O)c3cccc4nsnc34)nc2N)cc(OC)c1OC	19	59*	·	-3	-3	-14
O=C(C[C@H]1CC[C@@H]2[C@H](COC[C@@H](O)CN2S(=O)(=O)c2ccc(Cl)cc2)O1)NCc1ccc(Cl)c(Cl)c1	·	·	·	·	·	0
COCC(=O)Nc1ccc2c(c1)C(=O)N(C)C[C@@H](OC)[C@@H](C)CN[C@@H](C)CO2	·	·	·	·	·	3
